Screening results (PubChem)
HSF1 inhib = HSF1 inhibitors in luciferase reporter cells, primary screen, cell-based, NIH3T3, luminescence; NIH3T3-HGL HSE-luciferase, MG132-induced, luminescence 8 h; hits give low values; activity change, negative = inhibition, % at 7.5 µM (by protocol); 0.77% of 300,000 active; AID 2098, 2009;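 active = more than half of replicate wells show activity change below -50%, luminescence cut by over half; inconclusive = some wells, but at most half, below -50%; inactive = no replicate well below -50%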;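 note: luciferase reports HSF-1 transcriptional activity via heat shock element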
HSF-1 act = HSF-1 activators, primary screen, NIH3T3-HGL cells, MG132 stress, luminescence, single point; NIH3T3-HGL HSF-1 luciferase reporter, 8 h; 100% = twice DMSO control signal; activation, % at 9 µM; 1.7% of 300,000 active; AID 504408, 2011;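 active = mean replicate activation of at least 50% with a set share of replicates each reaching 50%; inconclusive = only one of those two conditions met; inactive = mean below 50% and too few replicates reaching it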
MITF TRPM1 HTS = activators of MITF-driven TRPM1 promoter reporter, primary screen, cell-based, SK-MEL-5, luciferase, single point; SK-MEL-5 TRPM1-promoter luciferase, 24 h; % of positive control, neutral wells = 0; activation, % at 12.5 µM; 0.75% of 300,000 active; AID 588334, 2011;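 active = mean activation of at least 80% with every replicate also reaching 80%; inconclusive = mean reaches 80% but some replicate falls short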
Wnt act = Wnt/beta-catenin pathway activators, primary screen, cell-based, plate reader, single point; Wnt/beta-catenin reporter cell assay, activator; activation, % at 9.35 µM; 1.2% of 300,000 active; AID 743398, 2014; in the data active = activation above about 30%, passing the limit was not always enough; inconclusive = no clear call, values can overlap the other calls
esBAF inh = Bmi1 luciferase reporter increase in mESCs, primary screen, esBAF inhibitor project, mouse ES cells, Bmi1 luciferase knock-in, single point; 24 h; 100% = twice the neutral-well signal; reporter increase, % at 12.5 µM; 2% of 350,000 active; in the data active = activation above about 40%; inconclusive = no clear call, values can overlap the other calls;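 note: a rise in the Bmi1 reporter signal indicates esBAF inhibition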
Each line names hits and unclear results; the compound was inactive in the other large screens. The list is not random: actives were taken first. Their share in the collection is about 3.8%.

O=C(CSc1nncs1)NCCCc1ccccc1	Wnt act 77.9 (no result: esBAF inh)
CCn1cnc2cc(NC(=O)c3cccs3)ccc21	MITF TRPM1 HTS 95
CS(=O)(=O)Nc1ccc2c(c1)[C@@H]1C[C@H](CC(=O)NC3CCCCC3)O[C@@H](CO)[C@@H]1O2	none (no result: HSF1 inhib, HSF-1 act, MITF TRPM1 HTS, Wnt act)
Cc1ccc(C)c(Cn2nnc(C(=O)Nc3ccc4c(c3)OCCO4)c2N)c1	MITF TRPM1 HTS 85, esBAF inh 64
O=c1oc(CCCO)cc2ccc(C#CC3(O)CCCCC3)cc12	none (no result: HSF1 inhib, HSF-1 act)
O=C(NCCOc1ccccc1)c1ccc2c(c1)OCO2	none (no result: Wnt act)
Cc1ccc(C(=O)NC(=S)Nc2cccnc2Cl)cc1	HSF-1 act 65, MITF TRPM1 HTS 145, Wnt act 41
Cc1cc(C(=O)COC(=O)c2cccnc2Cl)c(C)n1CC1CCCO1 (configuration not stated)	HSF1 inhib -77 (no result: esBAF inh)
c1ccc(CSc2nnc3ccc(-c4ccco4)nn23)nc1	none
COc1ccc(NC(=O)c2cc(-c3ccc(F)cc3C)n[nH]2)cc1OC	none (no result: HSF1 inhib, HSF-1 act, MITF TRPM1 HTS)
COc1ccc(C)cc1NC(=O)CSc1nnc(COc2ccc(C)cc2)n1Cc1ccco1	none (no result: Wnt act)
COC(=O)C[C@@H]1CC[C@@H]2[C@@H](COc3ccc(NC(=O)c4cccc(F)c4)cc3C(=O)N2C)O1	none (no result: HSF1 inhib, HSF-1 act, MITF TRPM1 HTS, Wnt act)
O=C(N[C@@H]1CC[C@H](CC(=O)N2CCCCC2)O[C@@H]1CO)c1cccc(F)c1	none (no result: HSF1 inhib, HSF-1 act, MITF TRPM1 HTS, Wnt act)
O=C(NCc1ccco1)C(=O)NCC(c1ccco1)N1CCOCC1 (configuration not stated)	HSF1 inhib -69 (no result: esBAF inh)
Cc1ccc(NC(=O)c2cccs2)cc1	esBAF inh 61
Cc1nc(-c2ccc(Cl)cc2)sc1C1(C)CC(c2ccc(Cl)cc2)=NO1 (configuration not stated)	HSF1 inhib -63
Cc1noc(C)c1NC(=O)N(C)C[C@H]1Oc2ccc(NS(=O)(=O)c3ccc(F)cc3)cc2C(=O)N([C@@H](C)CO)C[C@@H]1C	none (no result: HSF1 inhib, HSF-1 act, MITF TRPM1 HTS, Wnt act)
COc1cc(SC)ccc1C(=O)Nc1ccc2c(c1)CCC2	HSF-1 act 93, esBAF inh 47
COc1ccccc1CN1[C@@H](CO)[C@@H]2c3ccccc3N(C(=O)C3CCCCC3)C[C@@H]21	none (no result: HSF1 inhib, HSF-1 act, MITF TRPM1 HTS, Wnt act)
Cc1noc(C)c1NC(=O)Nc1cccc2c1O[C@@H](CN(C)Cc1ccc(-c3ccccc3)cc1)[C@@H](C)CN([C@@H](C)CO)C2=O	none (no result: HSF1 inhib, HSF-1 act, MITF TRPM1 HTS, Wnt act)
CC(C)Oc1cccc(C(=O)NC(=S)Nc2ccccc2)c1	HSF1 inhib -61 (no result: esBAF inh)
O=Cc1ccccc1OCc1ccc2c(c1)OCO2	esBAF inh 70.0 (no result: MITF TRPM1 HTS)
Cc1csc(NC(=O)CCc2nc3ccccc3s2)n1	HSF-1 act 52 (no result: Wnt act)
C[C@H](CO)N1C[C@H](C)[C@@H](CN(C)S(C)(=O)=O)Oc2cc(-c3ccc(F)cc3)ccc2S1(=O)=O	none (no result: HSF1 inhib, HSF-1 act, MITF TRPM1 HTS, Wnt act)
CCCNC(=O)N1CC[C@@H]2[C@H]1c1cc(C#Cc3ccc(OC)cc3)ccc1N(C)[C@@H]2CO	none (no result: HSF1 inhib, HSF-1 act, MITF TRPM1 HTS, Wnt act)
Cc1ccc(CNC(=O)Nc2cccs2)cc1	HSF-1 act 73, esBAF inh 54 (no result: Wnt act)
COc1ccc(CCNC(=O)CN2CCN(Cc3ccccc3F)C2=O)cc1OC	HSF1 inhib -74 (no result: esBAF inh)
CCC(=O)N1[C@@H]2CN(C(=O)Nc3cccc(Cl)c3)c3ccccc3[C@@H]2[C@@H]1CO	none (no result: HSF1 inhib, HSF-1 act, MITF TRPM1 HTS, Wnt act)
CN(C)c1ccc(C(=O)OCC(=O)c2ccc[nH]2)cc1	MITF TRPM1 HTS 137, esBAF inh 72 (no result: HSF1 inhib, HSF-1 act)
O=[N+]([O-])c1cccc(-c2ccc3nnc(SCc4ccccn4)n3n2)c1	HSF-1 act 63 (no result: esBAF inh)
CC(C)NC(=O)N[C@H]1C=C[C@@H](CC(=O)NC2Cc3ccccc3C2)O[C@H]1CO	none (no result: HSF1 inhib, HSF-1 act, MITF TRPM1 HTS, Wnt act)
CCN(CC)CC(=O)Nc1nc(-c2ccc(Cl)cc2)cs1	none (no result: Wnt act)
COc1cccc(NC(=O)N[C@@H]2C=C[C@H](CC(=O)N3CCCCC3)O[C@H]2CO)c1	none (no result: HSF1 inhib, HSF-1 act, MITF TRPM1 HTS, Wnt act)
Cc1nc(NCCc2ccccc2)sc1C(=O)N(C)C	esBAF inh 41
CCN(CC)C(=S)SCC(=O)Nc1ccc(S(N)(=O)=O)cc1	none
O=C(Nc1nccs1)c1ccc(COc2ccccc2)o1	HSF-1 act 55.6, esBAF inh 51.5 (no result: MITF TRPM1 HTS)
CN1CCc2c(sc3c2C(=O)NC(c2ccccn2)N3)C1 (configuration not stated)	none (no result: MITF TRPM1 HTS, Wnt act)
CNC[C@@H]1OCCCC[C@H](C)Oc2ccc(NC(=O)Nc3ccc(F)cc3)cc2C(=O)N([C@H](C)CO)C[C@H]1C	none (no result: HSF1 inhib, HSF-1 act, MITF TRPM1 HTS, Wnt act)
O=C(Nc1ccc(CN2CCOCC2)cc1)c1ccc2ccccc2c1	esBAF inh 61
